This is a sample that favours compounds with a hit; in the whole collection about 1.4% have one here.
TrxR1 inh: rat TrxR1 inhibition; O89049; recombinant rTrxR1, NADPH fluorescence consumption, selenite substrate; Potency, µM (series often up to 114 µM), for the others: top-dose activity change, negative = inhibition, hits mostly inhibitors; 390,000 compounds, 1% hits; also: potency is read from the fitted curve at half-maximal effect; % is scaled to controls: 0 for no effect and ±100 for the full control effect; nearly all actives have a fitted effect of over 65% in size
Target sequence (O89049 whole entry, looked up): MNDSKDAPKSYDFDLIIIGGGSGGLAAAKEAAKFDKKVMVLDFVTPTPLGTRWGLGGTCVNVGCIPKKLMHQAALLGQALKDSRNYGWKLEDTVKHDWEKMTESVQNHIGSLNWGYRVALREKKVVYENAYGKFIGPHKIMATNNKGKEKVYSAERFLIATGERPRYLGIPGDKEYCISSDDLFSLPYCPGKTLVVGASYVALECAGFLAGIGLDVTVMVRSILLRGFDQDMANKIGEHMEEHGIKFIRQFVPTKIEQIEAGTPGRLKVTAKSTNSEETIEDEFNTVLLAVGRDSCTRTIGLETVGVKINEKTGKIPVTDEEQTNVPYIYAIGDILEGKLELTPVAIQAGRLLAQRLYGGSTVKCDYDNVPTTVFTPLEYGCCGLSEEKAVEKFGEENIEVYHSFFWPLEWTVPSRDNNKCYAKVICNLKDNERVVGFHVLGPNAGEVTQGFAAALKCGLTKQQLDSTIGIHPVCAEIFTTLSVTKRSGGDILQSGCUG
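Rat TrxR1 (90 nM in the dispensed reagent) was pre-reduced with 400 uM NADPH for 5 min at room temperature, then incubated with compound for 15 min. After 400 uM selenite was added, NADPH fluorescence (Ex 340/Em 450 nm) was followed for 8 min.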
TrxR1 substrate: rat thioredoxin reductase 1 substrate activity; 390,000 compounds, 0.01% hits; purified TrxR1 substrate turnover, NADPH consumption readout; Potency, µM (highest dose often 114 µM), without a hit: at the highest dose activity change, negative = substrate turnover; also: potency is read from the fitted curve at half-maximal effect; % is scaled to controls: 0 for no effect and ±100 for the full control effect; nearly all actives have a fitted effect of over 50% in size
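Rat TrxR1, dispensed at 90 nM, was prereduced with 400 uM NADPH (final) for 5 min at ~22 deg C, then incubated with compound 15 min before 400 uM selenite. A first-read NADPH fluorescence drop versus no-compound background flagged substrates.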
pAkt inh: Akt phosphorylation inhibition | Neuro2A IGF-stimulated pAkt S473 HTRF, 20 min; hits give low values | activity change, % for hits at 50 µM | 360,000 compounds, 0.32% hits | AID 651550; in the data active = activity change below about -80%; inconclusive = mostly about -51% to -80%; also: % is scaled to controls: 0 for no effect and ±100 for the full control effect
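Single-point screen (50 µM final compound) in Neuro2A cells stimulated 20 min with 6 nM IGF at 37 deg C. After lysis, Ser473-phosphorylated Akt read by HTRF (ex 330 nm, em 615/665 nm) as the 665/615 ratio.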
AT treatment: potential ataxia-telangiectasia treatment | F2112 A-T fibroblasts, KAP-1 phosphorylation AlphaLISA; neocarzinostatin DNA damage 30 min before lysis | Potency, µM (top dose mostly 57.5 µM), for the others: at the top dose activation, most hits filed as activators | 320,000 compounds, 0.19% hits | AID 485349; also: potency is read from the fitted curve at half-maximal effect; % of control where 0% means no effect; nearly all actives have a fitted effect of over 45% in size
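hTERT-immortalized A-T patient fibroblasts (F2112), 500 cells/well in OPTI-MEM, 1% FBS, got compounds for 60 min, then NCS for 30 min at 37C. Lysates were then assayed for phospho-KAP-1 by AlphaLISA (anti-pKAP1 donor, anti-KAP1 acceptor beads), 6 hr at 25C.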
Pin1 inhibitor: inhibitors of human Pin1 | AID 504891 | Pin1 FP peptide displacement, HiFluor488, 10 min | Potency, µM (top dose mostly 115 µM), for inactives: top-dose activity, negative = inhibition, actives largely listed as inhibitors | Q13526 | 390,000 compounds, 0.009% hits; active = well fitted inhibition curve with a large enough effect in the polarisation, with a control signal flat, not every such curve was filed as active; inconclusive = small, poorly fitted or top-dose-only effect, or effect the other way, or a change in a side signal; inactive = no such curve, though single readings can be large or run the other way; the % refers to the polarisation; also: potency is read from the fitted curve at half-maximal effect; % is scaled to controls: 0 for no effect and ±100 for the full control effect
Target sequence (Q13526 whole entry, looked up): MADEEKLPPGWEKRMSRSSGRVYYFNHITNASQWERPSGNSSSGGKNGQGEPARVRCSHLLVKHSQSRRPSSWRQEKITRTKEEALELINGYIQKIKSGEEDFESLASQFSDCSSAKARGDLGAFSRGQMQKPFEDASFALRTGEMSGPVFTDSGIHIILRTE
N370S GC: inhibitors or activators of N370S glucocerebrosidase for Gaucher disease | Potency, µM (doses to about 59.4 µM), inactives show at the top dose activity change, negative = inhibition, most hits filed as inhibitors | N370S GC spleen homogenate, 4MU-glucoside fluorescence | 330,000 compounds, 0.092% hits | P04062;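 also: potency is read from the fitted curve at half-maximal effect; 0% = full enzyme activity and -100% = no enzyme basal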
Active calls of the source: *; i = inactive; ? = inconclusive; . = no result given; [ ] = dose if it differs, or a comment. Unless noted, calls follow the shape of the dose curve; as a rule, active = well fitted curve in the direction sought with a large enough effect; inconclusive = small, poorly fitted or top-dose-only effect, or another doubt; inactive = no such curve, though single readings can be large; an effect the other way counts as inactive or inconclusive.

SMILES	TrxR1 inh	TrxR1 substrate	pAkt inh	AT treatment	Pin1 inhibitor	N370S GC
C=CCNc1oc(-c2ccco2)nc1S(=O)(=O)c1ccccc1	44.7µM*	1.7%	i	2.7%	-4.2%	2.7%
c1ccc(CN2CCC(Nc3nc(-c4cccs4)nc4ccccc34)CC2)cc1	6.4%[11.4 µM]	3.3%[11.4 µM]	i	-5.2%	8.1%	10µM*
CCOC(=O)CCc1c(C)n[nH]c1C	12.7%	0.1%	i	0.5%	-2.1%	24.3%
O=[S+]([O-])(c1ccc2c(c1)OCCO2)N1CCN([S+](=O)([O-])c2c(O)cc(F)cc2F)CC1	.	.	.	.	2.4%	.
CC1(C)CC(=O)C(C(C2=C(O)CC(C)(C)CC2=O)c2ccc([N+](=O)[O-])cc2)C(=O)C1 (stereo not given)	?	-8.0%	i	-8.1%	2.0%	12.0%
COC(=O)N1CC(c2ccccc2)CC1=O (stereo not given)	-8.0%	-6.2%	i	9.4%	-2.3%	2.3%
Cc1ccc(C)n1-c1sccc1C(=O)O	50.1µM*	-6.7%	i	-1.8%	.	13.5%
O=C(CC(Nc1ccc(F)cc1)C(=O)OCC(=O)c1cccs1)c1ccccc1 (stereo not given)	25.1µM*	-1.3%	i	3.6%	13.3%	7.5%
COc1ccc2[nH]c(C)c(C(=O)CN3CCN(C(=O)c4ccco4)CC3)c2c1	28.2µM*	-2.9%	i	-2.7%	-10.1%	2.5%
CCn1c(Cc2ccccc2)nnc1SCC(=O)N1CCCC1=O	1.0%	-4.7%	i	5.3%	-4.5%	1.5%
COc1ccc(/C(O)=C2/C(=O)C(=O)N(CCN3CCOCC3)C2c2ccccn2)cc1 (stereo not given)	50.1µM*	-3.3%	i	-2.8%	-2.3%	-17.3%
Cc1cc2nn(-c3ccc(F)cc3)nc2cc1NC(=O)c1ccc(OC(C)C)cc1	89.1µM*	93.2%	.	.	12.7%	.
COC(=O)CSc1ncnc2c1sc1nc(N3CCOCC3)c3c(c12)CCCC3	5.5%	10.6%	i	-0.5%	-1.7%	0.4%
Oc1ccc2ccccc2c1SSc1c(O)ccc2ccccc12	?	-6.1%[57.1 µM]	.	.	.	.
CC1CCN(c2cc(N(C)CCO)c([N+](=O)[O-])c3nonc23)CC1	44.7µM*	-14.2%	i	-5.1%	6.8%	1.1%
CC1CC(C)CN(C(=O)COC(=O)c2c[nH]c3ccccc23)C1 (stereo not given)	-4.8%	-4.8%	i	10µM*	1.5%	.
O=C(CSc1ccc(-c2ccco2)nn1)c1cccc([N+](=O)[O-])c1	15.8µM*	7.9%	i	1.2%	?	-4.0%
CCCCCCCCCCCCOC(=O)N1CCN(/[N+]([O-])=N/Oc2ccc([N+](=O)[O-])cc2[N+](C)=O)CC1	50.1µM*	-6.8%[0.457 µM]	.	.	.	.
Cc1cc(C)c2[nH]c(=O)c(C(c3nnnn3C(C)(C)C)N3CCN(C(=O)c4ccco4)CC3)cc2c1 (stereo not given)	15.8µM*	17.5%	i	-0.1%	2.2%	-13.9%
CCn1c(SCC(=O)N/N=C/C=C/c2ccco2)nc2ccccc21	44.7µM*	-9.0%	i	-3.5%	?	5.9%
Cc1c(C)c2c(OCC(=O)N3CCC(C(=O)NCC(C)C)CC3)cc3c(c2oc1=O)CCC(C)(C)O3	-4.5%	187.6%	i	8.3%	3.2%	3.5%
CCOc1ccc(/C=C/c2ccc3ccccc3n2)cc1OCC	-14.6%	-8.4%	.	.	.	.
O=C(COC(=O)c1cccs1)c1ccccc1	-2.0%[57.1 µM]	7.0%[57.1 µM]	-127.0%*	8.2%	-12.6%	-0.8%
CCN(CC)C(=O)c1sc(NC(=O)Cc2ccc(OC)cc2)c(C#N)c1C	-8.0%	-5.7%	i	-0.8%	-2.0%	-5.1%
Nc1c(C(=O)NCC2CCCO2)sc2nc3c(c(-c4ccco4)c12)CC/C3=C\c1ccco1 (stereo not given)	14.1µM*	-14.0%	i	3.2%	?	-5.5%
SMILES	TrxR1 inh	TrxR1 substrate	pAkt inh	AT treatment	Pin1 inhibitor	N370S GC
COc1ccc(S(=O)(=O)N2CCN(Cc3cc(OC)c(O)c(OC)c3)CC2)cc1	?	-2.5%	i	9.2%	-14.5%	-1.2%
COc1ccc(N(CC(=O)Nc2cccc(Cl)c2)S(=O)(=O)c2c(C)[nH]c(=O)[nH]c2=O)cc1	15.4%	4.9%	.	.	13.0%	.
Cc1ccc2[nH]cc(C(O)c3c[nH]c4ccc(C)cc34)c2c1	11.8%	0.0%	.	.	.	.
COc1cc2nc(N3CCCCC3)nc(NC3CC3)c2cc1OC	-4.2%	81.5%	.	.	.	.
CC(=O)N1CCc2c(sc3c2c(=O)n(CCc2ccccc2)c(=O)n3Cc2ccc(F)cc2)C1	11.0%	-10.1%	.	.	44.4%	.
O=C(CCCOc1ccccc1)Nc1nc2ccccc2[nH]1	17.6%[57.1 µM]	-0.6%	i	8.3%	0.7%	2.6%
Cc1nnnn1/C(=C\c1ccccc1)C(=O)OCC(=O)Nc1cccc(S(=O)(=O)N(C)C)c1	12.6µM*	-7.8%	i	?	20.9%	.
O=C(CCOc1ccccc1)N(Cc1cccnc1)c1nc2c(F)cc(F)cc2s1	?	4.4%[57.1 µM]	.	.	15.0%	.
CC(=O)Oc1ccc(C(=O)[C@H]2[C@H]3C(=O)N(c4ccccc4)C(=O)[C@H]3[C@@H]3C=CC=NN32)cc1	11.2µM*	-6.6%	i	.	6.3%	5.4%
CCNC(=O)NC(=O)C(C)Sc1nc2cc(C(=O)OC)ccc2c(=O)n1-c1ccccc1 (stereo not given)	7.4%[57.1 µM]	5.5%[57.1 µM]	-121.8%*	1.1%	-2.1%	10.3%
O=C(CSc1ncnc2c1oc1ccccc12)Nc1cccc(Cl)c1	-5.3%	12.5%	-108.4%*	-4.6%	3.5%	3.4%
CN1CCN(C(=O)C(=O)Nc2c3c(nn2-c2ccc(Cl)cc2)CSC3)CC1	16.2%[57.1 µM]	4.1%[57.1 µM]	.	.	-11.0%	.
CC(C)CN1C(=O)/C(=C/c2ccco2)NC1=S	-73.0%	-10.1%	i	-1.2%	?	0.3%
COc1ccc(C2C(C(=O)c3ccco3)=C(O)C(=O)N2CCOCCO)cc1OC (stereo not given)	?	-2.8%[57.1 µM]	-85.2%*	13.6%	-0.3%	1.1%
O=C(CCSCc1ccccc1Cl)N1CCN(c2ccc(F)cc2)CC1	5.8%[57.1 µM]	-5.5%[57.1 µM]	.	.	1.2%	.
CCOC(=O)Cc1ccc(NC(=O)NC(C)c2c(-n3cccc3)sc(C)c2C)cc1 (stereo not given)	19.4%	-4.0%	.	.	7.0%	.
O=C1C(Cl)=C(N2CCN(c3ccccc3[N+](=O)[O-])CC2)C(=O)c2ccccc21	0.794µM*	11.4%	i	23.0%	-11.7%	5.2%
CN1/C(=C\C(=O)c2cccnc2)C(C)(C)c2ccccc21	-3.3%	-6.3%	i	-4.4%	1.1%	-3.0%
COc1cccc(-c2nnc(SCC(=O)Nc3cc(C)ccc3OC)n2N)c1	10.7%	-3.1%	-118.9%*	-11.3%	3.8%	-6.3%
Cc1cccc(NC(=O)CSc2ccc(-c3ccccn3)nn2)c1C	20.6%[57.1 µM]	7.5%[57.1 µM]	i	1.4%	-5.9%	10.9%
COc1cccc(C(C2=C(O)CC(C)(C)CC2=O)C2C(=O)CC(C)(C)CC2=O)c1 (stereo not given)	44.7µM*	-6.8%	i	-1.9%	8.0%	-6.1%
O=C(CSc1nnc(-c2ccncc2)n1Cc1ccco1)Nc1ccccc1Cl	17.3%[57.1 µM]	8.1%[57.1 µM]	i	0.6%	3.2%	-1.2%
O=C(NCc1ccccc1)c1nc(S(=O)(=O)Cc2ccc(F)cc2)ncc1Cl	3.55µM*	-0.5%	.	.	?	.
